# Reference: PubChem BioAssay AID1508600 (Functional Genomics Laboratory (NCATS/FGL), 2020)
# The campaign covered roughly 53,000 sequences. About 3,700 (7%) were called active. This is one part of a sample in which actives are shown more often than they occur. A number with no mark means an inactive call.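 The calls were made as follows: active = gene knockdowns whose robust z-score for IL-1 alpha signal is at least 2 or at most -2, so actives lie on both sides; inactive = the rest.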
# Experiment: Components of the Cytosolic LPS Sensing Pathway: Gene Identification via Genome-wide siRNA Screen;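 also: robust z of the log signal after scaling to non-targeting control siRNA wells of the plate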
# Conditions: RAW264.7 macrophages, IL-1a HTRF, actives lie on both sides, screened at 100 nM (by protocol), cells primed 5 h with Pam3CSK4 first
# In short: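 Mouse macrophage line RAW264.7 is transfected with siRNA (100 nM final), grown 48h, primed with TLR ligand Pam3CSK4 5 h and given intracellular LipidA 24 h. IL-1a in supernatant is read by HTRF and viability by luminescence.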
row,Sequence,z-score
1,GGCCUCCUAAGAGGACUCATT against Dach1,-1.11
2,GGUUUAGGUUUCAUAAUCCTT against Ostc,-0.338
3,GCUGGCUUCAUUUUACUUATT against Degs1,0.126
4,GCUCGCCUGCAUUUCAUCATT against Pank4,3.3 (active)
5,GCAUCACUGGAAAUCUUACTT against Olfr807,-2.31 (active)
6,GGUGUGUUAAGGUUUUUAATT against Marchf1,3.68 (active)
7,CCUGCAAAUGAUACCACCGTT against Olfr734,-0.402
8,GGAAAAUGUUUUACCAAUGTT against Rspry1,-0.102
9,GGAUACCUACCUGGACAGUTT against Dlgap4,-1.23
10,GGGUACAUCUAACUUGAAUTT against Tnfrsf10b,-0.411
11,GGUCCUGAAGAAGAUUGCATT against Hmox1,-0.72
12,GGUGUUCAGACUACCCUCUTT against Serpina3m,-1.16
13,GCUUAUGAGAUGAGUGAAUTT against Ccdc43,-0.209
14,CCAAACGGAAGUAUCUUAUTT against Tmem128,0.246
15,GGCAAUUUGUGGAUUAUUGTT against Olfr1105,-0.458
16,GCCACAAUGGGCAGUCUUATT against Kcp,0.0139
17,GGCAGCUGUUAUGCUUUUCTT against Cd302,0.822
18,GCCAAUAAGAACAACGAUGTT against Des,0.732
19,GGUUCAUGUCAUCUUUAACTT against Calr,-1.21
20,GGGCAGCAAAGAAUUAACUTT against Ptpmt1,-0.619
21,GCUGGUUUUGAACUGUACATT against Flt4,0.155
22,GGCAUUCUGAAAAAAUAGCTT against Rb1cc1,-1.55
23,CGCAUCAUAUUCUGAUUCCTT against Rmnd5b,0.138

row,Sequence,z-score
1,CCUGGAUCAGCAAUCCACATT against Lpxn,-0.503
2,CCUUUGGACGCAACCAGUUTT against Ugt1a6b,2.04 (active)
3,GCCUAGUUCUUUAUGCUAUTT against Golga4,4.37 (active)
4,GCGCAGGUUGGAUGAAUGUTT against Psme3,-0.433
5,CGGAGUUGGGAUUUACCAGTT against Pdia5,-0.594
6,CCCUCUGGAUGGAUCUUCATT against Fbp2,-1.3
7,GGAUAAAAAUCACCCACUGTT against Vwa8,0.21
8,GGACUUGCUAAGAGACCAATT against Cntn2,4.74 (active)
9,GGAGAAAGGCAUCUUCAAATT against Spdef,0.0302
10,GGGCCAAGGAACCUAUUUGTT against Ltbr,0.58
11,GCCUGAAAUCAACUCCACCTT against F2,2.21 (active)
12,UGAUAUCGGAACAGAGAUGTT against Tbx15,-0.467
13,GGUAUUGGGUUCCAUUAUATT against Mcmdc2,-0.197
14,GCGACAGAGGAAGCUUGUUTT against Mak16,0.634
15,GGACCGAUUAAGGAAGGAATT against Ppp1r1a,2.49 (active)
16,GCCUGAUCUACUGUGGUCCTT against Olfr1347,-0.167
17,CGGUCAAGGACAGGAAGUGTT against Eif4b,0.518
18,GCAUUUCACCGUCAUGAACTT against Ttll12,-2.55 (active)
19,GGUUCAAGUGACCAAGUUCTT against Odf3,-0.487
20,CGACCAGAAGUGGUAUGUCTT against Adra2a,-1.03
21,GGAACACUGUGAGAACAAGTT against Peak1,0.124
22,GGACUCUGGACCUUAUGCUTT against Tmem202,-0.921
23,GGCAGCAAGUUUUUUAAUCTT against Cap1,0.464

row,Sequence,z-score
1,GGUUUGACUAACUUUCCUUTT against Fbxl15,0.198
2,CCUAUAAGUGAACUGUGAUTT against Aig1,-0.71
3,GGACGCAAGUACAAAUUUATT against Tnxb,1.13
4,GGAUAAACCCUACGUUCUATT against Slc44a4,0.658
5,CCAUAUGUAGCUAUGGUUATT against Cul2,0.741
6,CCUCCUCUCUGUUUUCUACTT against Olfr699,-1.16
7,CGGCCUCCAUGUUAAGAUATT against Csf2rb2,-0.249
8,GGACAAUACGGAGAAAGAUTT against Mdfic,-0.522
9,GCGAUGACCAAAAAUAUUGTT against Tmc1,-0.0131
10,GCAUGGAGAUUCUGUGCGGTT against Trim45,-1.13
11,GGUUCAAAUGUUCUCCAUATT against 9530080O11Rik,2.55 (active)
12,GGAGAAAUUCAAACAAGUATT against 4930503B20Rik,0.275
13,GGACCACUUUUUCAGACUCTT against Ralgapa1,0.945
14,GGUUCUUGGAUAAAUCAAGTT against Mrpl40,2.41 (active)
15,GGAAAUUUUCAAGCUCAAGTT against Gsdmd,-2.44 (active)
16,CCAACCUAUAAGUUAAUGATT against Mrps22,-0.735
17,GCUAGACCUCACUGUUUUUTT against Sprr2i,1.03
18,GCCUGCUUAAGCUACUUAUTT against Fam210b,-1.04
19,GCCGAGCAGAUGUACAGAATT against Zfp39,2.93 (active)
20,CCCUAACAAACCCUAUUAUTT against Kdm6b,-1.49
21,GGUUAAGUUCCUCUGGAACTT against Pnliprp2,-0.0719
22,GGGAGCAUUUCCUUAUACUTT against Tpmt,0.67
23,UGGAUACUCUAUCUCAAGCTT against Serpinb9g,-0.479
